Measurements reported in PubChem BioAssay AID651871 (Sanford-Burnham Center for Chemical Genomics, 2012).
Several values for one entry are separate records, joined by “and”; a condition that tells them apart may be missing. Equal entries are not always repeated.

test system: H9c2; assay: protection of cardiomyocytes from stress damage, SAR follow-up, cell-based, panel, H9c2 and HL-1, ATP luminescence, set 2 (AID 651871); conditions: H9c2/HL-1 cardiomyocytes, 2-deoxyglucose stress, with 2-deoxyglucose; run 1, at 79 µM (top of the series);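 note: cells exposed to stressor for 2 h before ATP readout; reference of the scale not given here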

SMILES	activity (protection/inhibition)
COc1ccc2c(c1OC)C(=O)N1c3ccccc3C(=O)N(Cc3cccc(Cl)c3Cl)C21 (stereo not drawn)	80.3% and 69.7% and -3.54%
CCOC(=O)c1cccc(NC(=O)CNC(=O)c2cc(-c3cc(OC)c(OC)c(OC)c3)nc3ccccc23)c1	92.1%
COc1ccc2nc(-c3cc(OC)c(OC)c(OC)c3)cc(C(=O)NCC(=O)Nc3ccc(C(C)=O)cc3)c2c1	74.1%
